# Article PMC8384837, “Expanding the binding specificity for RNA recognition by a PUF domain”
# How the values were obtained:
# Test in all cases: yeast three-hybrid, YBZ-1, SC-Leu-His + 0.5 mM 3-AT, 4 days
# Conditions in all cases: tags: N-Gal4 AD-HA kept; label: inside an RPR1-promoter hybrid RNA with tandem MS2 sites; ssRNA
# PUM1 PUF domain R3-IWA = PUM1 PUF domain R3-IWA (Homo sapiens, UniProt Q14671 828-1176, C935I;R936W;Q939A)
# In short: (§1)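 The interaction score is the log change in how often each variant appears, from input to selection. Frequencies came from PCR-amplified, Illumina-sequenced repeat regions of Pumilio-1 PUF domain libraries grown in strain YBZ-1 (LexA–MS2 coat fusion, HIS3 reporter) alongside matching RNA elements. Input plates were SC-Leu and selection plates were SC-Leu-His + 0.5 mM 3-AT, each for four days, and the log2 calculation used a pseudocount of 1 where a variant was absent.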
# PUM1 PUF domain R3-GRA = PUM1 PUF domain R3-GRA (Homo sapiens, UniProt Q14671 828-1176, C935G;Q939A)
# In short: as §1
# PUM1 PUF domain R3-RCA = PUM1 PUF domain R3-RCA (Homo sapiens, UniProt Q14671 828-1176, C935R;R936C;Q939A)
# In short: as §1
# PUM1 PUF domain R6-LWS = target: T1, PUM1 PUF domain R6-LWS (Homo sapiens, UniProt Q14671 828-1176, N1043L;Y1044W;Q1047S)
# T1 sequence: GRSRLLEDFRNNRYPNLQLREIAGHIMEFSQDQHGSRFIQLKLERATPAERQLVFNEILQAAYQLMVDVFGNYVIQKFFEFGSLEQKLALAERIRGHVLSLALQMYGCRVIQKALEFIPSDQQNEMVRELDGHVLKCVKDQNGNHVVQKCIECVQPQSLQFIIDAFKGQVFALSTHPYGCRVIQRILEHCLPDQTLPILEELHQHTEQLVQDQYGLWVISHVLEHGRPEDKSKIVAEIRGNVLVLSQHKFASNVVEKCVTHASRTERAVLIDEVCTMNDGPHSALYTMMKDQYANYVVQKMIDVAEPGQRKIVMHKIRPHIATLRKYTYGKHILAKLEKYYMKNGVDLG
# In short: as §1
# PUM1 PUF domain R4-WGC = PUM1 PUF domain R4-WGC (Homo sapiens, UniProt Q14671 828-1176, N971W;H972G;Q975C)
# Chain of PUM1 PUF domain R4-WGC (Q14671 828-1176 N971W/H972G/Q975C): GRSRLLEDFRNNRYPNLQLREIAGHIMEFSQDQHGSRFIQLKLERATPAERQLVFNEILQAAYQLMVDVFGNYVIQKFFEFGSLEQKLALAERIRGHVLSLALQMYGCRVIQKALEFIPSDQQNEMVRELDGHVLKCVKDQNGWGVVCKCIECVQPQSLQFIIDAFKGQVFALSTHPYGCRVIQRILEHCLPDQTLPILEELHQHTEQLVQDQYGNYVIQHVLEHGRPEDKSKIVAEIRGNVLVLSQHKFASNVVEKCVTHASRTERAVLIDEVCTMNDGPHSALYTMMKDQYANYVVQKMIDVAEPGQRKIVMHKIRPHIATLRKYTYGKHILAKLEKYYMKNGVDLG
# In short: as §1
# PUM1 PUF domain R7-RVL = PUM1 PUF domain R7-RVL (Homo sapiens, UniProt Q14671 828-1176, S1079R;N1080V;E1083L)
# Chain of PUM1 PUF domain R7-RVL (Q14671 828-1176 S1079R/N1080V/E1083L): as the sequence (Q14671 828-1176 N971W/H972G/Q975C) above, with W144N, G145H, C148Q, S252R, N253V, E256L counted along it
# In short: as §1
# PUM1 PUF domain R5-CHG = PUM1 PUF domain R5-CHG (Homo sapiens, UniProt Q14671 828-1176, R1008H;Q1011G)
# Chain of PUM1 PUF domain R5-CHG (Q14671 828-1176 R1008H/Q1011G): as the sequence (Q14671 828-1176 N971W/H972G/Q975C) above, with W144N, G145H, C148Q, R181H, Q184G counted along it
# In short: as §1
# PUM1 PUF domain R5-RQS = PUM1 PUF domain R5-RQS (Homo sapiens, UniProt Q14671 828-1176, C1007R;R1008Q;Q1011S)
# Chain of PUM1 PUF domain R5-RQS (Q14671 828-1176 C1007R/R1008Q/Q1011S): as the sequence (Q14671 828-1176 N971W/H972G/Q975C) above, with W144N, G145H, C148Q, C180R, R181Q, Q184S counted along it
# In short: as §1
# PUM1 PUF domain R5-RRL = PUM1 PUF domain R5-RRL (Homo sapiens, UniProt Q14671 828-1176, C1007R;Q1011L)
# Chain of PUM1 PUF domain R5-RRL (Q14671 828-1176 C1007R/Q1011L): as the sequence (Q14671 828-1176 N971W/H972G/Q975C) above, with W144N, G145H, C148Q, C180R, Q184L counted along it
# In short: as §1
# PUM1 PUF domain R5-WHG = PUM1 PUF domain R5-WHG (Homo sapiens, UniProt Q14671 828-1176, C1007W;R1008H;Q1011G)
# In short: as §1
# PUM1 PUF domain R5-GRH = PUM1 PUF domain R5-GRH (Homo sapiens, UniProt Q14671 828-1176, C1007G;Q1011H)
# In short: as §1
# PUM1 PUF domain R5-DIR = PUM1 PUF domain R5-DIR (Homo sapiens, UniProt Q14671 828-1176, C1007D;R1008I;Q1011R)
# In short: as §1
# PUM1 PUF domain R5-QWN = PUM1 PUF domain R5-QWN (Homo sapiens, UniProt Q14671 828-1176, C1007Q;R1008W;Q1011N)
# Chain of PUM1 PUF domain R5-QWN (Q14671 828-1176 C1007Q/R1008W/Q1011N): as the sequence (Q14671 828-1176 N971W/H972G/Q975C) above, with W144N, G145H, C148Q, C180Q, R181W, Q184N counted along it
# In short: as §1
# Chain of PUM1 PUF domain R3-IWA (Q14671 828-1176 C935I/R936W/Q939A): as the sequence (Q14671 828-1176 N971W/H972G/Q975C) above, with C108I, R109W, Q112A, W144N, G145H, C148Q counted along it
sequence,measurement,setting,value
GGCUAGAACUAGUGGAUCCCCCGGCGCCCGGCGGCUCGAGCCCGGGUAAGUGUAAGUAGUCUGCAUGCCGCCGGGCGCCAUGCCUGCAGGUCGACUCUAGAAAACAUG,binding signal,PUM1 PUF domain R3-IWA,5.56 log2 enrichment (interaction score)
same,binding signal,PUM1 PUF domain R3-GRA,1.12 log2 enrichment (interaction score)
GGCUAGAACUAGUGGAUCCCCCGGCGCCCGGCGGCUCGAGCCCGGGUAAGUGUAAUUAGUCUGCAUGCCGCCGGGCGCCAUGCCUGCAGGUCGACUCUAGAAAACAUG,binding signal,PUM1 PUF domain R3-GRA,0.97 log2 enrichment (interaction score)
same,binding signal,PUM1 PUF domain R3-RCA,3.42 log2 enrichment (interaction score)
GGCUAGAACUAGUGGAUCCCCCGGCGCCCGGCGGCUCGAGCCCGGGUAAGUGAAAAUAGUCUGCAUGCCGCCGGGCGCCAUGCCUGCAGGUCGACUCUAGAAAACAUG,binding signal,PUM1 PUF domain R6-LWS,4.85 log2 enrichment (interaction score)
GGCUAGAACUAGUGGAUCCCCCGGCGCCCGGCGGCUCGAGCCCGGGUAAGUGUACAUAGUCUGCAUGCCGCCGGGCGCCAUGCCUGCAGGUCGACUCUAGAAAACAUG,binding signal,PUM1 PUF domain R4-WGC,1.65 log2 enrichment (interaction score)
GGCUAGAACUAGUGGAUCCCCCGGCGCCCGGCGGCUCGAGCCCGGGUAAGUGUAUAUAGUCUGCAUGCCGCCGGGCGCCAUGCCUGCAGGUCGACUCUAGAAAACAUG,binding signal,PUM1 PUF domain R4-WGC,4.53 log2 enrichment (interaction score)
GGCUAGAACUAGUGGAUCCCCCGGCGCCCGGCGGCUCGAGCCCGGGUAAGUUUAAAUAGUCUGCAUGCCGCCGGGCGCCAUGCCUGCAGGUCGACUCUAGAAAACAUG,binding signal,PUM1 PUF domain R7-RVL,3.33 log2 enrichment (interaction score)
GGCUAGAACUAGUGGAUCCCCCGGCGCCCGGCGGCUCGAGCCCGGGUAAGUGUCAAUAGUCUGCAUGCCGCCGGGCGCCAUGCCUGCAGGUCGACUCUAGAAAACAUG,binding signal,PUM1 PUF domain R5-CHG,1.6 log2 enrichment (interaction score)
same,binding signal,PUM1 PUF domain R5-RQS,4.99 log2 enrichment (interaction score)
same,binding signal,PUM1 PUF domain R5-RRL,3.98 log2 enrichment (interaction score)
same,binding signal,PUM1 PUF domain R5-WHG,2.14 log2 enrichment (interaction score)
same,binding signal,PUM1 PUF domain R5-GRH,2.47 log2 enrichment (interaction score)
same,binding signal,PUM1 PUF domain R5-DIR,3.11 log2 enrichment (interaction score)
GGCUAGAACUAGUGGAUCCCCCGGCGCCCGGCGGCUCGAGCCCGGGUAAGUGUGAAUAGUCUGCAUGCCGCCGGGCGCCAUGCCUGCAGGUCGACUCUAGAAAACAUG,binding signal,PUM1 PUF domain R5-QWN,4.78 log2 enrichment (interaction score)
same,binding signal,PUM1 PUF domain R5-RQS,1.05 log2 enrichment (interaction score)
same,binding signal,PUM1 PUF domain R5-RRL,1.14 log2 enrichment (interaction score)
same,binding signal,PUM1 PUF domain R5-WHG,2.58 log2 enrichment (interaction score)
